Shown are actives, neighbours in structure and some others; about 2.3% of the full set was active somewhere.
PP5 primary: blocks human protein phosphatase 5 activity; inhibition, % at 6.7 µM; purified PP5c, OMFP substrate fluorescence; AID 1987; P53041; actives 0.18% (n = 320,000);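 active = inhibition above the campaign's mean inhibition across all tested compounds plus 3 SD, cut at about 9.5% in these data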;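 also: 0% = DMSO only and 100% = 100 µM cantharidin control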
Target sequence (P53041 whole entry, looked up): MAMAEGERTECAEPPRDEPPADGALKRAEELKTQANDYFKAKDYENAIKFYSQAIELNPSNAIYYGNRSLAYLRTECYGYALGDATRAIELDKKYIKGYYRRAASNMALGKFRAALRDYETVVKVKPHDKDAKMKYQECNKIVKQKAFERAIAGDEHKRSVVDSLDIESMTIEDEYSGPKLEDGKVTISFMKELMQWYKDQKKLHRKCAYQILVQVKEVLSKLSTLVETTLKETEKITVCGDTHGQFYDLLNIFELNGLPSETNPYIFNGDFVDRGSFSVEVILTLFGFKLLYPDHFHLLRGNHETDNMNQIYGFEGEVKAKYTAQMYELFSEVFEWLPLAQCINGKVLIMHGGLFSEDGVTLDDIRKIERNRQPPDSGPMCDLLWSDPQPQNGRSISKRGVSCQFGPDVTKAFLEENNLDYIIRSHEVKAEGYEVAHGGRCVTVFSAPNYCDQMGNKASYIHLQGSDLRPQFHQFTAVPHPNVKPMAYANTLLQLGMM
PP1 inh: PP1-alpha (human) inhibition in PP5 counter-screen; P62136; inhibition, % at 6.7 µM; purified PP1alpha, OMFP fluorescence; actives 0.9% (n = 320,000);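 active = inhibition above the mean inhibition of all tested compounds plus 3 SD, computed separately for each screening campaign, cut at about 15% in these data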
MsrA inhibitor: bovine MsrA inhibition. inhibition, % at 15.5 µM. actives 0.75% (n = 360,000). purified bovine MsrA, absorbance read-out. AID 651718; in the data active = inhibition above about 4.5%;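 also: 0% = vehicle wells with enzyme and 100% = reference inhibitor wells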
MsrA act: activates bovine MsrA enzyme | activation, % at 10.6 µM | actives 0.3% (n = 360,000) | purified bovine MsrA, absorbance read-out; in the data active = activation above about 7.5%;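 also: 0% = vehicle and 100% = reference activator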
EBNA-1 inhibitor: blocks EBNA-1 binding to DNA. EBNA-1 DNA binding, fluorescence polarization. actives 0.34% (n = 300,000). inhibition, % at 14.8 µM; in the data active = inhibition above about 28%
ZTA DNA inh: ZTA (EBV) inhibition in EBNA-1 counter-screen. P03206. actives 0.15% (n = 320,000). inhibition, % at 11 µM. ZTA-DNA binding, fluorescence polarization; in the data active = inhibition above about 33%
PP1 confirm: human PP1 phosphatase inhibition, confirmation; shares compounds with PP1 inh; purified PP1alpha, OMFP substrate fluorescence; inhibition, % at 6.7 µM; actives 52% (n = 1,900);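 active = mean PP1 inhibition above a set limit taken from the earlier primary screen, cut at about 15% in these data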
PP5 counter: inhibits human PP5 phosphatase in PP1 counter-screen | purified PP5c, OMFP fluorescence | shares compounds with PP1 inh | actives 4% (n = 1,900) | inhibition, % at 6.7 µM;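 active = mean PP5 inhibition over triplicate wells above about 9.5% taken from the earlier PP1 screen, limit read from the data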
* marks the source's active call; other numbers are inactive results; · = no result given.

SMILES | PP5 primary | PP1 inh | MsrA inhibitor | MsrA act | EBNA-1 inhibitor | ZTA DNA inh | PP1 confirm | PP5 counter
COc1cccc(/C=C/C(=O)OCC(=O)Nc2nnc(-c3ccccc3)o2)c1 | -2 | 38* | · | -3 | 6 | 1 | 25* | -1
CCCC/C(=N\NC(=O)c1ccc(Br)o1)c1ccccc1 | 0 | -3 | 1 | 0 | -8 | -19 | · | ·
CCNC(=O)CSC1=N/C(=C\c2ccc(O)c(OCC)c2)C(=O)N1c1ccc(OC(F)F)cc1 | 2 | 18* | 1 | -3 | -8 | 12 | 19* | -6
O=C(/C=C/c1ccc(Cl)cc1)NC(=S)Nc1ccc(NC(=O)c2ccco2)cc1 | -1 | 21* | 0 | -8 | 25 | 6 | 24* | 0
COc1ccccc1C(=O)N/C(=C\c1cn(C)c2ccccc12)C(=O)NCCN1CCOCC1 | · | · | 4 | -3 | · | · | · | ·
COc1ccccc1-c1nnc(NC(=O)c2ccc(S(=O)(=O)N(C)Cc3ccccc3)cc2)o1 | 3 | 21* | · | · | 0 | 4 | 31* | -1
COc1ccc(C(=O)N(Cc2ccco2)Cc2cc3cc(C)ccc3[nH]c2=O)cc1OC | 3 | -1 | 2 | 0 | -1 | -20 | · | ·
O=c1cc(-c2ccc(C3CCCCC3)cc2)[nH][nH]1 | 3 | 18* | 1 | -5 | -2 | -16 | -2 | -4
CCC(C)[C@H]1COCCS(=O)(=O)N1Cc1ccccc1 (stereo partly specified) | 0 | 1 | 0 | -1 | 5 | 5 | · | ·
Cc1cc(=O)oc2c(C(=O)/C=C/c3ccccc3)c(O)ccc12 | 2 | 0 | -1 | -4 | -8 | 2 | · | ·
CSc1ccc(S(=O)(=O)NCc2ccc(Cl)cc2Cl)cc1 | 4 | 1 | -1 | -2 | -12 | -6 | · | ·
COc1ccc(C2C(C(=O)c3ccco3)=C(O)C(=O)N2CCc2ccccc2)cc1OC (stereo unspecified) | 1 | 30* | 3 | -10 | 5 | 10 | 29* | -2
Cc1cc2oc(C(=O)Nc3ccc(S(=O)(=O)Nc4nccs4)cc3)cc(=O)c2cc1Cl | -1 | 39* | 3 | -4 | 20 | 5 | 31* | -3
Cc1cc(C(=O)C(C)OC(=O)c2ccc(NC(=O)CC#N)cc2)c(C)n1-c1ccccc1 (stereo unspecified) | 3 | 19* | 0 | 0 | 8 | 4 | 6 | 0
COc1ccc(-c2nc3ccc(Br)cn3c2Cc2cccc(Cl)c2)cc1OC | · | · | 0 | -2 | · | · | · | ·
C1CCCCCC(NCCN2CCNCC2)CCCCC1 | 2 | -3 | 1 | -2 | -3 | -7 | · | ·
CCc1nc2c(OCc3ccc(Cl)cc3)cccn2c1N(C)C(=O)c1ccc2c(c1)OCO2 | · | · | 2 | -12 | · | · | · | ·
COC(=O)[C@]12C[C@H](CC(=O)N3CCSCC3)C(=O)N(Cc3ccc4c(c3)OCO4)C1=C[C@H](COCc1ccccc1)O[C@@H]2C | · | · | -1 | · | · | · | · | ·
CCCCCN(C(=O)CCC(=O)OCC(=O)c1ccc(C(C)CC)cc1)c1c(N)n(CCCC)c(=O)[nH]c1=O (stereo unspecified) | 0 | 29* | · | -5 | -7 | -10 | 0 | 1
O=C(N[C@H](Cc1ccccc1)C(=O)N1CCN(CC(=O)N2CCCC2)CC1)[C@H]1O[C@@H](n2ccc(=O)[nH]c2=O)[C@H](O)[C@@H]1O | · | · | -1 | · | · | · | · | ·
CC(C)(C)C(=O)Nc1cccc(-c2nc3ccccc3[nH]2)c1 | 1 | 23* | 1 | -1 | 2 | 9 | -1 | -3
Cc1ccc(NC(=O)CSc2nc(O)cc(=O)n2-c2ccc(C)cc2)cc1 | 0 | 25* | -1 | -3 | -4 | -16 | 1 | -1
Cc1cc(N/N=C/c2ccc(F)cc2)nc(-n2nc(C)cc2C)n1 | 3 | 27* | 0 | -4 | 2 | 6 | 36* | -1
Cc1ccc(N(C)C)cc1 | · | · | 1 | · | · | · | · | ·

Assay outcomes from PubChem.
